Assay [1] is described as follows: qHTS assay to identify small molecule agonists of the RXR signaling pathway - cell viability counter screen (AID 1159529).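 Note: HEK 293T cells carrying an RXR-alpha UAS beta-lactamase reporter; series mostly up to about 77 µM; nearly all actives have a fitted effect of over 50% in size.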 The gist of the method:
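HEK 293T RXRa-bla cells, 2% CS-FBS; 5 h settle; cpd 16 h 37 C, 5% CO2; CellTiter-Glo 30 min RT, luminescence. Tetraoctyl ammonium bromide as positive control.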

The nature of assay [2]: qHTS assay to identify small molecule antagonists of the estrogen related receptor (ERR) signaling pathway from Tox21 library - cell viability counter screen (AID 1224834). Note: nearly all actives have a fitted effect of over 30% in size. Note: potency is the fitted concentration of half-maximal effect. In outline:
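In this quantitative HTS format, ERR cells receive compounds in DMSO and are incubated for 17.5 h at 37 C. Live-cell protease activity is then detected with CellTiter-Fluor.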

Assay [3] deals with Luciferin 4-monooxygenase (Photinus pyralis) (UniProt P08659). Briefly: qHTS assay to identify small molecule inhibitors of firefly luciferase (AID 1224835). Note: nearly all actives have a fitted effect of over 25% in size. Note: potency is the fitted concentration of half-maximal effect. In outline:
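Biochemical qHTS: compounds run as interplate titrations against purified firefly enzyme, with D-luciferin and ATP each at its KM concentration. Light output recorded by CCD imaging.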

Assay [4] in a line: qHTS assay to identify small molecule agonists of the constitutive androstane receptor (CAR) signaling pathway - cell viability counter screen (AID 1224836). Note: nearly all actives have a fitted effect of over 45% in size. Note: potency is the fitted concentration of half-maximal effect. In outline:
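HepG2-CYP2B6-hCAR, 2500 cells/well, 4 h pre-incubation; cpd 15 conc + PK11195 0.75 uM final; 23 h, 37 C/5% CO2; CellTiter-Fluor, fluorescence.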

The nature of assay [5]: qHTS assay to identify small molecule antagonists of the constitutive androstane receptor (CAR) signaling pathway - cell viability counter screen (AID 1224837). Note: nearly all actives have a fitted effect of over 45% in size. Note: potency is the fitted concentration of half-maximal effect. In outline:
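In quantitative HTS format, compounds at 15 concentrations were applied to HepG2 cells double-transfected with hCAR and CYP2B6-2.2kb under 50 nM CITCO stimulation; live-cell protease activity was read after 23 hr via CellTiter-Fluor.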

The target of assay [6] is Nuclear receptor subfamily 1 group I member 3 (Homo sapiens) (UniProt Q14994). Briefly: qHTS assay to identify small molecule antagonists of the constitutive androstane receptor (CAR) signaling pathway (AID 1224838). Note: nearly all actives have a fitted effect of over 40% in size. Note: potency is the fitted concentration of half-maximal effect. The gist of the method: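 CITCO-stimulated (50 nM final) HepG2 cells stably transfected with hCAR and CYP2B6-2.2kb luciferase were exposed to compounds at 15 concentrations for 24 h at 37 C/5% CO2. A luciferase reagent was added and luminescence recorded after 30 min.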
Nuclear receptor subfamily 1 group I member 3 (Homo sapiens), sequence (Q14994 whole entry, looked up): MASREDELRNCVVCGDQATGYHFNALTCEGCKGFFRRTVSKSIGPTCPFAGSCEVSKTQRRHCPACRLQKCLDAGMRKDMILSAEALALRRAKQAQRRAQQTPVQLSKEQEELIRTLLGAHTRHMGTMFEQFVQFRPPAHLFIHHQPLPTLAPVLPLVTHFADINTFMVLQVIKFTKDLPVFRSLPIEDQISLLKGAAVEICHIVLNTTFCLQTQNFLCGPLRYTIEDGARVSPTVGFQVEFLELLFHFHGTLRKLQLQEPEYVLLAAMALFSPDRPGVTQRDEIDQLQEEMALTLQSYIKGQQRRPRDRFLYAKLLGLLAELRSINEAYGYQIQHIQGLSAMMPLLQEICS

Assay [7] shares this target. Briefly: qHTS assay to identify small molecule agonists of the constitutive androstane receptor (CAR) signaling pathway (AID 1224839).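 Note: HepG2 cells stably carrying human CAR and a CYP2B6 luciferase reporter; series mostly up to about 92 µM; nearly all actives have a fitted effect of over 15% in size.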 The gist of the method:
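HepG2-CYP2B6-hCAR cells, 2500/well, 4 h pre-incubation; compounds 15 conc.; PK11195 0.75 uM final; 24 h, 37 C/5% CO2; ONE-Glo luciferase read.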

Assay [8] is described as follows: qHTS assay to identify small molecule antagonists of the estrogen related receptor signaling pathway with the pleiotropic PPARgamma coactivator (PGC) from Tox21 10K library - cell viability counter screen (AID 1224840; active = well fitted cell-killing curve with a large enough effect in the repeat runs, not every such curve was filed as active; note: nearly all actives have a fitted effect of over 40% in size; note: potency is the fitted concentration of half-maximal effect). In outline:
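Viability counter screen, PGC/ERR cells: 17.5 h compound exposure at 37 C, CellTiter-Fluor fluorescence endpoint.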

In assay [9] the target is Thyrotropin receptor (Homo sapiens) (UniProt P16473). As to the kind of experiment: qHTS assay to identify small molecule agonists of the thyroid stimulating hormone receptor (TSHR) signaling pathway (AID 1224843; calls by dose curve; note: nearly all actives have a fitted effect of over 45% in size). In outline:
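Agonist-mode screen: TSHR HEK293 cells received test chemicals for half an hour at room temperature, then HTRF cAMP detection reagents for one hour prior to fluorescence measurement. Each chemical ran as a 15-concentration series, triplicated.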

Assay [10] can be described thus: qHTS assay to identify small molecule antagonists of the retinoic acid receptor (RAR) signaling pathway (AID 1159552; note: nearly all actives have a fitted effect of over 50% in size). In outline: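 Cells of the C3RL4 line were seeded, incubated overnight, then dosed with compounds in DMSO followed immediately by retinol (1 uM final). Six hours later luciferase detection reagent went in; signal was measured after 30 min at RT.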

The nature of assay [11]: qHTS assay to identify small molecule antagonists of the estrogen related receptor signaling pathway with the pleiotropic PPARgamma coactivator (PGC) from Tox21 10K library (AID 1224841; call rule not given here; note: actives are mostly falling curves and most rising ones were filed inactive; nearly all actives have a fitted effect of over 50% in size; note: potency is the fitted concentration of half-maximal effect). In outline: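 In the PGC/ERR line, DMSO solutions of test chemicals are pin-delivered to 2,000 cells/well six hours after dispensing. Following eighteen hours' incubation, One-Glo reagent is added and luminescence recorded.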

A short description of assay [12]: qHTS assay to identify small molecule agonists of the estrogen related receptor signaling pathway with the pleiotropic PPARgamma coactivator (PGC) from Tox21 10K library (AID 1224842). Note: nearly all actives have a fitted effect of over 15% in size. Note: potency is the fitted concentration of half-maximal effect. In outline: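 PGC/ERR reporter cell line, 2,000 cells per well, incubated 6 h at 37 C before 23 nL compound in DMSO was added. After 18 h at 37 C, One-Glo luminescence read following 30 min at room temperature.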

Assay [13] is described as follows: qHTS assay to identify small molecule antagonists of the retinoid acid receptor (RAR) signaling pathway - cell viability counter screen (AID 1159551). Note: nearly all actives have a fitted effect of over 35% in size. The gist of the method:
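Viability of C3RL4 cells is quantified from ATP by luminescence after 6 h treatment at 37 C with compounds and 1 uM retinol.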

Assay [14] in a line: qHTS assay to identify small molecule antagonists of the estrogen related receptor (ERR) signaling pathway - cell viability counter screen (AID 1224818). Note: series mostly up to about 46 µM. The gist of the method: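 Cytotoxicity check run alongside the ERR antagonist screen: cells exposed to test compounds 17.5 h at 37 C, viability taken as CellTiter-Fluor fluorescence intensity.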
A short description of assay [15]: qHTS assay to identify small molecule agonists of the retinoic acid receptor (RAR) signaling pathway (AID 1159553). Note: potency is the fitted concentration of half-maximal effect. In outline:
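Compounds dissolved in DMSO were pinned onto C3RL4 cells seeded the previous day, and plates were held 6 hr at 37 C. RARE-driven luciferase output was then read by luminescence.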

Assay [16] is described as follows: qHTS assay to identify small molecule agonists of the estrogen related receptor (ERR) signaling pathway (AID 1224820). The gist of the method:
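An ERR cell line provided by NTP was seeded at 2,000 cells per well and allowed to settle for 6 h before compounds in DMSO were added. After 18 h at 37 C, luciferase activity was measured by One-Glo luminescence.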

Assay [17] deals with estrogen-related receptor alpha (ERRalpha) with PGC-1alpha coactivator, human. As to the kind of experiment: qHTS assay to identify small molecule antagonists of the estrogen related receptor signaling pathway with the pleiotropic PPARgamma coactivator (PGC) (AID 1224821; calls by dose curve;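 note: series mostly up to about 46 µM; lower luminescence signal means antagonism of PGC/ERR signalling; nearly all actives have a fitted effect of over 50% in size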). The gist of the method:
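A PGC/ERR cell line supplied by NTP is seeded, allowed 6 h at 37 C, and treated with test compounds in DMSO for 18 h. Signal is then measured as luciferase luminescence using One-Glo.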

Assay [18] can be described thus: qHTS assay to identify small molecule antagonists of the estrogen related receptor signaling pathway with the pleiotropic PPARgamma coactivator (PGC) cell viability counter screen (AID 1224822; note: series mostly up to about 46 µM). In outline:
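Viable cell signal (CellTiter-Fluor, 30 min, 37 C/5% CO2) was measured in PGC/ERR cells after a 17.5 h compound incubation.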

Assay [19] in a line: qHTS assay to identify small molecule agonists of the estrogen related receptor signaling pathway with the pleiotropic PPARgamma coactivator (PGC) (AID 1224823). In outline:
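Compounds dissolved in DMSO are added by pin tool to PGC/ERR cells that have settled for 6 h, and incubation continues 18 h at 37 C. Reporter output is measured as One-Glo luminescence.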

Values joined by “and” are separate entries in the source; they are usually repeats but may differ in a detail not shown here. Equal values may be shown once. Records with an inconclusive call do not appear. Values without a mark were called inactive. Active and inactive are the calls of the source. Unless noted, calls come from the whole dose curve; as a rule, active = well fitted curve in the direction sought with a large enough effect in the repeat runs; inconclusive = weak or mixed curves; inactive = no such curve, though single readings can be large; an effect the other way counts as inactive or inconclusive.

Thyrotropin receptor (Homo sapiens), sequence (P16473 whole entry, looked up): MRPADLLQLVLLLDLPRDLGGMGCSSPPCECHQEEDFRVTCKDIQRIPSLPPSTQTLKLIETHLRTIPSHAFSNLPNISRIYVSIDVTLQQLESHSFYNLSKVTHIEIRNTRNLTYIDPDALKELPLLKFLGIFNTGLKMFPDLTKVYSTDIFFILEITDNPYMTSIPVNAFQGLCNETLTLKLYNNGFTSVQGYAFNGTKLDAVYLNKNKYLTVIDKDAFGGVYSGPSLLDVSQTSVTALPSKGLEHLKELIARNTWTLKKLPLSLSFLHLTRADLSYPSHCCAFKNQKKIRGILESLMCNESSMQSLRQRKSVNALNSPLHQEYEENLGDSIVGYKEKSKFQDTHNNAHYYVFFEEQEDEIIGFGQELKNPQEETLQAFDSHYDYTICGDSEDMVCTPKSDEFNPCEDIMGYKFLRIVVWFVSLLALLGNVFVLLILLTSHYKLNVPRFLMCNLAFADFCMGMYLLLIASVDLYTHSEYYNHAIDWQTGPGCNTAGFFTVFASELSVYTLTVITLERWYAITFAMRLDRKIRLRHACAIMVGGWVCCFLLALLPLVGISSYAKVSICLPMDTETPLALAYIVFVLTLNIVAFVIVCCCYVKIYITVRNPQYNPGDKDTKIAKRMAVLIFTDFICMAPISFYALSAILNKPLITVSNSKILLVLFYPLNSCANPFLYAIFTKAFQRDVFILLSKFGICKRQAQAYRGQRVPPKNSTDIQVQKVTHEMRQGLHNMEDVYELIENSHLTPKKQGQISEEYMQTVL
Luciferin 4-monooxygenase (Photinus pyralis), sequence (P08659 whole entry, looked up): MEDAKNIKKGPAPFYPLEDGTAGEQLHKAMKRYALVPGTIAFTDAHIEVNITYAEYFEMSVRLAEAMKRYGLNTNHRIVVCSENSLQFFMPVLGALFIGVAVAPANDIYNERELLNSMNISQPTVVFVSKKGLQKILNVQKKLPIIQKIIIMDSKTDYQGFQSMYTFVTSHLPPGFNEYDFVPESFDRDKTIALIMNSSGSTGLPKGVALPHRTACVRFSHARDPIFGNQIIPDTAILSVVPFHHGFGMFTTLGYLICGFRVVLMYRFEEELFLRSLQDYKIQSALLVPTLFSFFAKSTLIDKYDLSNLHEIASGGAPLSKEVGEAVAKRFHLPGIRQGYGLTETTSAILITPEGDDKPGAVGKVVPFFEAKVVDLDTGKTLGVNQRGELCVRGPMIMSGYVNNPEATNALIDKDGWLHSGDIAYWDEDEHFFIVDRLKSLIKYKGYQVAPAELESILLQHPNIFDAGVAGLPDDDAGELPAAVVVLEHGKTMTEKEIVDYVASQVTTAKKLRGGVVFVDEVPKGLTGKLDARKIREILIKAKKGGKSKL

Turning to `CC[N+]1(CC)CCC(=C(c2ccccc2)c2ccccc2)C1C` (configuration not stated), the Potency result in [1], in assay [2], in [3], in assay [4], in assay [5] and in assay [6] was “inactive” throughout. The Potency result in [7], in assay [8] and in assay [9] was “inactive” each time.
`COc1ccnc(CS(=O)c2nc3ccc(OC(F)F)cc3[nH]2)c1OC` (configuration not stated): the Potency entry in [1], in [2], in assay [3], in [4], in assay [5] and in assay [6] was “inactive” throughout. The Potency entry in assay [7], in assay [8] and in assay [9] was “inactive” throughout.
For the molecule `Nc1ccc(N)c2c1C(=O)c1ccccc1C2=O`, the Potency entry in assay [10], in [7] and in assay [12] was “inactive” throughout. Moreover, the Potency was 15.4 µM (active) in assay [2]; 17.8 µM (active) in assay [3]; 17.2 µM (active) in assay [4]; 15.4 µM (active) in assay [5]; 19.3 µM (active) in [8]; 24.3 µM (active) in assay [11].
In the case of `C=CC(=O)OCCOCCOC(=O)C=C`, the Potency in assay [2] is 38.7 µM (active); in assay [5], 61.4 µM (active); in assay [8] it was 30.8 µM (active); in assay [12], 9.73 µM (active). Further, the Potency result in assay [3] and in assay [7] was “inactive” in each case.
On to `CCC(CC)Nc1ccc(C)c(C)c1`, for which the Potency result in [2], in assay [3], in [4], in assay [5], in assay [6] and in [8] was “inactive” each time.
In the case of `CCCCCCCCCCCCCCCCOS(=O)(=O)O`, the Potency entry in assay [13], in [3], in assay [4], in assay [5], in assay [6] and in [7] was “inactive” each time. The Potency entry in assay [8], in [11] and in assay [12] was “inactive” each time.
As to `CN(C)c1ccc(C(c2ccccc2)c2ccc(N(C)C)cc2)cc1`, the Potency result in [13], in [3], in assay [4], in [5], in assay [6] and in assay [8] was “inactive” throughout. Further, the Potency entry in [12] and in assay [9] was “inactive” in each case.
Take `O=C1CCCCCCCCCCCC(=O)OCCO1`: the Potency result in [13], in assay [2], in assay [3], in assay [4], in assay [5] and in assay [6] was “inactive” throughout. In addition, the Potency entry in assay [7], in assay [8] and in assay [12] was “inactive” throughout.
`CC1=CCCC(C)(C)C12CCC(C)O2` (configuration not stated): the Potency result in assay [2], in [3], in assay [4], in assay [5] and in assay [8] was “inactive” each time.
Take `CNCCCN1c2ccccc2CCc2ccccc21`: the Potency result in [13], in assay [3], in assay [6], in assay [8] and in assay [9] was “inactive” throughout. Besides, the result in assay [14] was inactive.
As to `C=CC(=O)OCCOCCOCCOCCOC(=O)C=C`, the Potency in assay [15] is 19.4 µM (active) and 17.1 µM (active); in assay [2] it was 30.8 µM (active) and 24.1 µM (active); in [4], 54.8 µM (active) and 60.6 µM (active); in assay [5] it was 48.8 µM (active) and 54 µM (active); in assay [6] it was 61.4 µM (active); in [8], 27.4 µM (active) and 27.1 µM (active). Further, the Potency result in assay [3], in [7] and in assay [9] was “inactive” in each case.
As to `OCc1cc(C(O)CNCCCCCCOCCCCc2ccccc2)ccc1O` (configuration not stated), the Potency entry in [10], in assay [15], in assay [17], in [3], in assay [8] and in assay [12] was “inactive” each time. Moreover, the result in assay [16], in assay [18] and in assay [19] was inactive. Moreover, the Potency in assay [2] was 10.6 µM (active); in assay [4], 10.6 µM (active); in assay [5] it was 13.3 µM (active).

Values taken from PubChem BioAssay (Tox21).
